# Measured values reported in PubChem BioAssay AID430 (Sanford-Burnham Center for Chemical Genomics, 2006).
# Out of some 63,000 compounds screened, about 1,100 (1.7%) were called active. This is one part of a sample in which actives are shown more often than they occur. Measured potencies and affinities stand elsewhere. Values without a mark were called inactive. Cut-off read from the data, not from the text of the source: active = cytotoxicity above about 50%; inactive = the rest.
# Assay: cytotoxicity in HPDE-C7 cells, cell-based, fluorescence, HTS (AID 430);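 note: cells exposed to compound for 48 hours before viability readout; 0% = vehicle and 100% = reference cytotoxic drug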
# Conditions: HPDE-C7 pancreatic duct cells viability, at 10 µM, active compounds read high
row,Structure (SMILES),cytotoxicity
1,CCOC(=O)c1[nH]c2c(c1C)C(=O)CC(c1ccc(F)cc1)C2 (configuration not stated),70.4% (active)
2,CCc1ccc2[nH]c(=O)c(CN(Cc3ccc(OC)cc3)Cc3nnnn3CCOC)cc2c1,9.3%
3,CCCCN(C)CCCNC(=O)c1ccc2c(c1)NC(=O)C(N1CCOCC1)S2 (configuration not stated),2.3%
4,O=C(Nc1ccc(N2CCOCC2)cc1)c1ccc2nc(-c3ccco3)c(-c3ccco3)nc2c1,-9.4%
5,Cc1cc(Cl)ccc1OCc1nc(-c2ccc(O)cc2)n[nH]1,77.3% (active)
6,O=C(Nc1ccc(N2CCOCC2)c(Cl)c1)c1cccc(F)c1,16.4%
7,CS(=O)(=O)N(CC(=O)NCCSCc1cccc(Cl)c1)c1ccc2c(c1)OCO2,0.9%
8,Cc1oc(-c2ccc(Cl)cc2)nc1CN1CCC(C(=O)NCc2cccnc2)CC1,-28.8%
9,CC1(C)C2CC=C(/C=N/n3cnnc3)C1C2 (configuration not stated),-4.1%
10,C(=C\c1ccccc1)/CN1CCN(C(c2ccccc2)c2ccccc2)CC1,13%
11,Cc1cc(O)c(-c2n[nH]c3c2C(c2cccc(O)c2)N(Cc2cccnc2)C3=O)cc1Cl (configuration not stated),8%
12,CCC(C)n1cnc2c(c1=O)c1nc3ccccc3nc1n2-c1ccc2c(c1)OCCO2 (configuration not stated),-13.4%
13,COC(=O)CCC(=O)Oc1ccc(OC(=O)CCC(=O)OC)cc1,31.7%
14,O=C(O)c1cccc(CN2C(=O)SC(Nc3ccccc3)C2=O)c1 (configuration not stated),-3.2%
15,CC(C)(C)c1ccc(C(=O)CCCSC2=C(C#N)C(c3ccco3)C3=C(CCCC3=O)N2)cc1 (configuration not stated),38.2%
16,Cc1cc(N2CCN(C/C=C/c3ccccc3)CC2)n2ncnc2n1,-6.5%
17,Cc1ccc(N2C(=O)CC(N(O)C3CC(=O)N(c4ccc(C)cc4)C3=O)C2=O)cc1 (configuration not stated),14.1%
18,CCOC(=O)Nc1ccc2c(c1)N(C(=O)CCN1CCOCC1)c1ccccc1S2,-7.9%
19,CNc1ccccc1-c1nc2ccccc2n(C)c1=O,56.7% (active)

row,Structure (SMILES),cytotoxicity
1,O=C(c1cc(-c2ccncc2)nc2ccccc12)N1CCN(c2ccccn2)CC1,56.1% (active)
2,Cc1ccccc1Cn1c(=O)n(CCCC(=O)NCc2ccco2)c(=O)c2ccccc21,-24.1%
3,C1CCC(c2nn3c(-c4n[nH]c5c4CCC5)nnc3s2)CC1,2.9%
4,CC(C)(C)c1cc(C(=S)N2CCN(CCO)CC2)cc(C(C)(C)C)c1O,-4.1%
5,CCCn1c(NCc2ccco2)nc2ccccc21,2%
6,O=S(=O)(c1ccc(OCC(O)CNCc2ccco2)c(Cl)c1)N1CCOCC1 (configuration not stated),-9.8%
7,COc1ccccc1C1NC(=O)CS1 (configuration not stated),-18.6%
8,Cc1ccc(NC(=O)N2CCC(C(=O)NCCC3=CCCCC3)CC2)cc1,-6.2%
9,c1nc(NCCN2CCOCC2)c2sc3nc(N4CCOCC4)c4c(c3c2n1)CCC4,16.6%
10,COC(=O)c1ccc(Oc2nc(C)cc(Oc3ccccc3)n2)cc1,-4.8%
11,CCOC(=O)C1=C(N)n2c(s/c(=C\c3cccnc3)c2=O)=C(C(=O)OC)C1c1cccnc1 (configuration not stated),10.6%
12,CCOc1ccc2ccccc2c1C(=O)N1CCN(c2ccccc2)CC1,50.5% (active)
13,ONC(=Nc1ccccc1)C(=Nc1ccccc1)NO,0.4%
14,COCc1cc(CN2CCCC2)c(O)c2ncccc12,-11.9%
15,COc1ccc(N2CCN(C(=O)c3ccc(CS(=O)(=O)c4ccc(OC)cc4)o3)CC2)cc1,-11.6%
16,COc1ccc(N2CC(O)=C(c3nc4ccccc4s3)C2=N)c(OC)c1,20.6%
17,N#C/C(C(N)=O)=c1/ccc2c(c1)N1C3=C(CCCC3)CC3CCCCC31N=2 (configuration not stated),77.9% (active)
18,C=CCn1c2ccccc2c2nnc(SCCCn3c(=O)[nH]c4ccccc43)nc21,89.5% (active)
19,Cc1cccc(OCc2nnc(SCC(=O)N(C(C)C)C(C)C)n2Cc2ccco2)c1C,-16%

row,Structure (SMILES),cytotoxicity
1,CC(C)Sc1nc(SCC(=O)NCc2ccco2)c2c3c(sc2n1)COC(C)(C)C3,24.2%
2,CN(C)c1ccc(-c2nn3c(-c4ccc(Cl)cc4Cl)nnc3s2)cc1,60.2% (active)
3,O=C(OCC(=O)N(C1CCCCC1)C1CCCCC1)c1ccncc1,4.3%
4,NS(=O)(=O)c1ccc(Nc2nc(-c3ccc(O)cc3)cs2)cc1,-1.2%
5,CCCCN(CC)S(=O)(=O)c1ccc(C(=O)Nc2nnc(COC)o2)cc1,17.5%
6,O=C1CC(c2ccco2)CC2=C1C1c3ccccc3C(=O)N1c1ccccc1N2 (configuration not stated),64.9% (active)
7,O=C(CCc1nc2ccccc2[nH]1)Nc1ccc2c(c1)OCO2,5.9%
8,Nc1c(Nc2ccccc2)c2ccccc2oc1=O,-3.7%
9,CC(=O)OC[C@H]1O[C@@H](n2ccc(=O)[nH]c2=S)C(OC(C)=O)C1OC(C)=O (some centres not stated),-1%
10,CCOC(=O)C1CCN(C(=O)c2sc3nc(-c4ccccc4)cn3c2C)CC1,-0.3%
11,O=C(NC1CCCCCC1)c1c(O)c2ccccc2[nH]c1=O,-4.9%
12,Cn1c(CCCOc2ccc(Cl)cc2Cl)nnc1SCC(=O)Nc1nccs1,1%
13,O=C1c2oc3ccccc3c(=O)c2C(c2cccc(O)c2)N1CCCN1CCOCC1 (configuration not stated),-13.7%
14,O=C(O)c1ccc(Cl)c(S(=O)(=O)NCc2ccco2)c1,-12.1%
15,CC1=CC(=C(C#N)c2nc3ccccc3s2)C=C(C)N1Cc1ccco1,10.5%
16,Cc1ccc2c(c1)C(c1ccc(F)cc1)N(C(=O)C1CC1)CC(=O)N2 (configuration not stated),-2%
17,CCOC(=O)c1c(N)sn(-c2ccccc2)c1=S,-2%
18,c1ccc(CN2CCN(c3ncnc4nc[nH]c34)CC2)cc1,8.4%
19,Cc1nc2sc3c(c2c(=O)o1)CCC3,4.8%
